Bioassay records deposited in PubChem by The Scripps Research Institute Molecular Screening Center.
Shown are actives, neighbours in structure and some others; about 2.9% of the full set was active somewhere.
PLCg1 inh: inhibitors of human phospholipase C gamma1 | P19174 | purified PLC-gamma1, fluorogenic substrate, fluorescence | inhibition, % at 12.2 µM | 370,000 tested, 0.84% active; in the data active means inhibition above about 9.5%
ADAM17 inh: ADAM17 inhibition, QFRET primary screen; P78536; recombinant ADAM17, EDANS/DABCYL FRET peptide cleavage; inhibition, % at 6.95 µM; 370,000 tested, 0.83% active; AID 720648;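 active means inhibition above the mean of compounds lying between control limits plus 3 SD, set per campaign, cut at about 8.5% in these data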
Target sequence (P78536 215-824 limits assumed): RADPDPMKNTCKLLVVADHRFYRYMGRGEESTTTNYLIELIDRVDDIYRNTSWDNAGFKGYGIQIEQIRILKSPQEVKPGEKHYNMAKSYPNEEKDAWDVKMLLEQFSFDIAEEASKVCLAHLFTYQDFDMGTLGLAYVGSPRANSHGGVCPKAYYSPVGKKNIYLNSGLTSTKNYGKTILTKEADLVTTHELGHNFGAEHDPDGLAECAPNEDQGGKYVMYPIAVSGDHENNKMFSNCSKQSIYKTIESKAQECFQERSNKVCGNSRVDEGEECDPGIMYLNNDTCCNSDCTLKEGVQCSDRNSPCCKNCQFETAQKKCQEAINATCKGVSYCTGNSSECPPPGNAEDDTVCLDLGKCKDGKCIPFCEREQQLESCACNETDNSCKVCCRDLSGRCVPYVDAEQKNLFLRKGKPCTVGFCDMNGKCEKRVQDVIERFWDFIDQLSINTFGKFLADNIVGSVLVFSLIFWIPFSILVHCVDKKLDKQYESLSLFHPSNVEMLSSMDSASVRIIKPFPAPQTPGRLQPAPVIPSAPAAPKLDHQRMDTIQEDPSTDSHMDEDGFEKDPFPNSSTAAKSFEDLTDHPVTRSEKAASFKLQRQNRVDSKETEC
KLK7 zymogen act: proKLK7 (human) activation, primary screen; P49862; purified proKLK7, EDANS-DABCYL substrate fluorescence; 100% is mature enzyme control, 0% vehicle; activation, % at 7 µM; 370,000 tested, 0.9% active;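 active means activation above the mean of all tested compounds plus 3 SD, computed per campaign excluding outliers beyond control limits, cut at about 13% in these data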
PLCb3 inh: PLC-beta3 (human) inhibition, primary screen. Q01970. inhibition, % at 12.2 µM. 370,000 tested, 0.18% active. Purified PLC-beta3, fluorogenic substrate, fluorescence
ADAM10 inh: inhibits human ADAM10; O14672; recombinant ADAM10, EDANS/DABCYL FRET peptide cleavage, 3 h; inhibition, % at 7 µM; 370,000 tested, 0.62% active; AID 720582;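 active means inhibition above a per-campaign cutoff equal to the mean of compounds falling between control-based bounds plus 3 SD, cut at about 20% in these data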
PLCgamma1 ctr: counter-screen for PLC-beta3 inhibitors: inhibitors of human PLC-gamma1. shares compounds with PLCg1 inh. 3,300 tested, 3.1% active. inhibition, % at 12.3 µM. purified PLC-gamma1, fluorogenic substrate, fluorescence; in the data active means inhibition above about 9.5%
PLCbeta3 conf: human PLC-beta3 inhibition, confirmation; shares compounds with PLCg1 inh; purified PLC-beta3, fluorogenic substrate fluorescence; inhibition, % at 12.3 µM; 3,300 tested, 1% active; AID 743261
Hits are given with their value; . = inactive; / = no result given. Unless noted, no stated cut-off is given here; in the data, active means inhibition above about 11%; inactive means the rest.

SMILES | PLCg1 inh | ADAM17 inh | KLK7 zymogen act | PLCb3 inh | ADAM10 inh | PLCgamma1 ctr | PLCbeta3 conf
COc1ccc(CC(=O)Nc2ccc(-c3cn4ccccc4n3)cc2)cc1 | . | . | . | . | . | / | /
O=S1(=O)CC(c2ccccc2)=NN=C(c2ccccc2)C1 | . | . | . | 10.8 | . | . | .
C[C@H](CO)N1C[C@H](C)[C@@H](CN(C)C(=O)Nc2ccccc2)Oc2c(NS(=O)(=O)c3ccccc3)cccc2C1=O | . | . | . | . | . | / | /
CSc1ncccc1C(=O)OCC(=O)N1CC2(C)CC1CC(C)(C)C2 (stereo not given) | . | . | . | . | . | / | /
CCCN(CC(=O)Nc1ccccc1C)C(=O)c1cnc(C)cn1 | . | . | . | . | . | / | /
COc1cccc(CNC(=O)[C@@H]2CCCN2C(=O)[C@H]2CCCCN2)c1 | 17.9 | . | . | . | . | . | .
COc1ccc(-c2n[nH]c(=S)n2-c2cc(OC)ccc2OC)cc1 | . | . | . | . | . | / | /
O=[N+]([O-])c1ccc(C(=S)N2CCN(Cc3ccccc3)CC2)cc1 | 10 | . | . | . | . | . | .
C=CCN1[C@H](C#N)[C@@H](c2ccc(C#Cc3cccc(OC)c3)cc2)[C@H]1CO | . | . | . | . | . | / | /
NC(=O)C1CNc2ccccc2O1 (stereo not given) | 10.5 | . | . | . | . | . | .
Nc1c(Br)c(=O)[nH]c(=O)n1-c1ccccc1 | . | . | . | . | . | / | /
COc1cccc(C(C)(O)c2nc(-c3ccccc3OC)cs2)c1 (stereo not given) | . | . | . | . | . | / | /
NC(=O)CC[C@H](NC(=O)c1ccc(F)cc1)C(=O)OCC(=O)Nc1c(F)c(F)c(F)c(F)c1F | . | . | . | . | . | / | /
c1ccc(-c2nnc(SCC3CCCO3)nc2-c2ccccc2)cc1 (stereo not given) | . | . | . | . | . | / | /
COc1ccc(Br)cc1CNC(=O)CN1C(=O)C(c2ccccc2)Oc2cccnc21 (stereo not given) | . | . | . | . | . | / | /
CC(=O)NC(c1ccc(C)cc1)c1cc(Cl)c2cccnc2c1O (stereo not given) | . | . | . | . | . | / | /
CC(C)CNC(=O)C1(C)CCCCCN1C(=O)c1cc2ccccc2s1 (stereo not given) | 13.9 | . | . | . | . | . | .
Cc1ccccc1OCC(=O)N(Cc1cccs1)C1CCS(=O)(=O)C1 (stereo not given) | . | . | . | . | . | / | /
Cc1ccc(C)c(N2CCN(S(=O)(=O)c3ccc4[nH]c(=O)ccc4c3)CC2)c1 | . | . | . | . | . | / | /
O=C(O)c1ccccc1Nc1cc(Cl)c2nonc2c1[N+](=O)[O-] | . | . | . | . | . | / | /
O=C(OCc1ccccc1)N1CCC2CC1c1ccc(N3CCN(Cc4ccccc4)CC3)cc12 (stereo not given) | . | . | . | 14 | . | . | .
CC(=O)Nc1ccc(NC(=O)CSc2nc(N)c(NC(=O)c3ccco3)c(=O)[nH]2)cc1 | 11.6 | . | . | . | . | . | .
Cc1c(C(=O)OCc2nc3scc(-c4ccccc4)c3c(=O)[nH]2)cccc1[N+](=O)[O-] | . | . | . | . | . | / | /
C/C(CC(=O)Nc1ccc(F)cc1)=N\NC(=O)COc1ccccc1 | . | . | . | . | . | / | /
CC(C)CCOc1ccc(CO[C@@H]2[C@H]3OC(C)(C)O[C@H]3O[C@@H]2C(O)CO)cc1 (stereo not given in full) | . | . | . | . | . | / | /
SMILES | PLCg1 inh | ADAM17 inh | KLK7 zymogen act | PLCb3 inh | ADAM10 inh | PLCgamma1 ctr | PLCbeta3 conf
CCN(CCCn1c(=S)[nH]c2ccc(N3CCOCC3)cc2c1=O)c1ccccc1 | . | . | . | . | . | / | /
O=S(=O)(O)c1cc(Cl)cc(N=Nc2ccc(O)cc2O)c1O | 13 | . | . | . | . | . | .
COc1ccc(C=NCCc2ccc(OC)c(OC)c2)cc1OC | . | . | . | . | . | / | /
COc1ccc(N2CC(C(=O)N[C@@H](C)C(=O)NCc3ccccc3OC)CC2=O)cc1 (stereo not given in full) | 9.8 | . | . | . | . | . | .
COc1ccccc1OCCOc1ccccc1/C=N/n1cnnc1 | . | . | . | . | . | / | /
COC(=O)CN(n1cnnc1)S(=O)(=O)c1ccccc1Cl | 10 | . | . | . | . | . | .
COc1ccc(Br)cc1S(=O)(=O)N1CC(C)OC(C)C1 (stereo not given) | . | . | . | 11.0 | . | . | .
C=CC[C@@H](CC(=O)N[C@H](CO)Cc1ccccc1)C(=O)N[C@@H](COC(=O)[C@@H](CC=C)CC(=O)OC(C)(C)C)Cc1c[nH]c2ccccc12 | 12 | . | . | . | . | . | .
CCCN1CCS(=O)(=O)N(Cc2cn(Cc3ccccc3)nn2)C(C(=O)OC)C1 (stereo not given) | . | . | . | . | . | / | /
Cc1ccc(S(=O)(=O)N(C)CCCC(=O)N2CCOCC2)cc1 | . | . | . | . | . | / | /
Cc1ccc(CN2CC(C(=O)N(CC(C)C)c3c(N)n(Cc4ccccc4)c(=O)[nH]c3=O)CC2=O)cc1 (stereo not given) | 10 | . | . | . | . | . | .
Cc1cc(C)cc(N(CC(=O)NC2CCC(C)CC2)S(=O)(=O)c2cccs2)c1 (stereo not given) | . | . | . | . | . | / | /
CCN(CC(=O)NCc1cccs1)S(=O)(=O)c1cc(NC(C)=O)ccc1OC | 9.6 | . | . | . | . | . | .
CCCCCn1c(SCC2CCCO2)nc2cc(C(=O)N3CCC(C(N)=O)CC3)ccc2c1=O (stereo not given) | 9.6 | . | . | . | . | . | .
Cn1cccc1-c1nc2ccc(NC(=O)c3ccc([N+](=O)[O-])cc3)cc2[nH]1 | 14.1 | . | . | . | . | . | .
Cc1ccccc1NC(=O)CNC(=O)c1ccc(C(F)(F)F)cc1 | . | . | . | . | . | / | /
CCOC(=O)C1NC(=O)CC1c1ccccc1 (stereo not given) | 11.0 | . | . | . | . | . | .
COc1ccc(-c2ccc(C(=O)Nc3cccc(NS(C)(=O)=O)c3)c3occc23)c(C)c1 | . | . | . | . | . | / | /
CC(C)(C)NCc1ccccc1OCc1cccs1 | 12.7 | . | . | 10.8 | . | . | .
O=C1C=C(NCc2ccc(Cl)cc2)CC(c2ccco2)C1 (stereo not given) | 10.7 | . | . | . | . | . | .
CCN1CCCCC(NC(=O)c2cccc(C(F)(F)F)c2)C1=O (stereo not given) | . | . | . | . | . | / | /
NC(N)=NC(N)=Nc1ccc(SC(F)(F)F)cc1 | 11 | . | . | . | . | . | .
C[C@H](NC(=O)C(c1ccccc1)c1ccccc1)c1ccccc1 | . | . | . | . | . | / | /
COc1ccc(-c2cc(NC(C)=O)c3ncc(-c4cccc(C(C)=O)c4)n3c2)cc1OC | . | . | . | . | . | / | /
COc1ccc(C2=NOC(Cn3nc(-c4ccccc4)cc3C(=O)NCc3cccc(Br)c3)C2)cc1 (stereo not given) | . | . | . | 16 | . | . | .
O=C(O)CC(C(=O)Nc1cccc(C(F)(F)F)c1)C1CCCO1 (stereo not given) | 16 | . | . | . | . | . | .
CSCCCNc1nc(C)nc2c1nnn2Cc1ccccc1 | . | . | . | . | . | / | /
